ROS inducer: raises reactive oxygen species in U2OS cancer cells. U2OS ROS induction, H2DCF-DA fluorescence. ROS induction (% of piperlongumine), % at 10 µM. 46,000 tested, 2% active. AID 624156; in the data active = ROS induction above about 79%, passing the limit was not always enough
YB-1 expr inh: YB-1 expression inhibition. U2OS, qRT-PCR YB-1 vs CDIP delta delta Cp, 16 h; hits give high values; zero = DMSO, each unit about twofold. delta delta Cp (YB-1 minus CDIP) (concentration not given with the values). 30,000 tested, 0.37% active. AID 434959;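 active = delta delta Cp rounded down to an integer at or above 3, about 3 SD of DMSO wells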;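 note: higher means less YB-1 transcript or more CDIP transcript relative to DMSO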
Large screens that a line does not name were inactive. Only some compounds are listed: those with a hit (about 2.1% of all), similar ones and a draw of the others.

C=CCNC(=O)[C@@H]1[C@H]2C(=O)O[C@H](c3ccccc3)[C@H](c3ccccc3)N2[C@H](c2ccccc2OCCO)[C@@]12C(=O)N(C(=O)OCCOC)c1ccc(C#CC3=CCCCC3)cc12	none
CCOc1cc(/C=C2/SC(=N)N(c3nccs3)C2=O)ccc1OCCN1CCOCC1	ROS inducer 96
O=C(Nc1ccc(-c2nc3ccccc3s2)cc1)c1cccc(F)c1	none (no result: YB-1 expr inh)
Cc1cc(-c2ccccc2)nc(SCc2ccccc2)c1C#N	none (no result: YB-1 expr inh)
S=C(NC1CCCCC1)N1CCN(Cc2ccc3c(c2)OCO3)CC1	none (no result: YB-1 expr inh)
CN(C)c1ccc(C(=C2C=CC(=[N+](C)C)C=C2)c2ccc(N(C)C)cc2)cc1	ROS inducer 341
COc1ccc([N+](=O)[O-])cc1NC(=O)C1(c2ccc(OC)c(OC)c2)CCCCC1	ROS inducer 149 (no result: YB-1 expr inh)
C[C@H]1CN([C@@H](C)CO)C(=O)c2cccc(NC(=O)c3ccc(-c4nccs4)cc3)c2O[C@H]1CN(C)Cc1ccc(C(=O)Nc2ccccc2N)cc1	none
CC(C)c1cc(C(C)C)c(S(=O)(=O)NCc2ccccc2)c(C(C)C)c1	none (no result: YB-1 expr inh)
O=C(N=CNC(=O)c1cccnc1)c1cccnc1	none (no result: YB-1 expr inh)
NC(=O)CSc1ncnc2c1nnn2Cc1ccc(F)cc1	ROS inducer 135 (no result: YB-1 expr inh)
COc1ccccc1Nc1nc(N)nc(CSCCO)n1	ROS inducer 123 (no result: YB-1 expr inh)
C[C@@H]1CCCCO[C@@H](CN(C)S(=O)(=O)c2ccc(Cl)cc2)[C@@H](C)CN([C@H](C)CO)C(=O)c2cc(NS(=O)(=O)c3ccc(F)cc3)ccc2O1	ROS inducer 118
O=C(CCCCc1cccs1)Nc1ccccc1F	none (no result: YB-1 expr inh)
C[C@@H]1CCCCO[C@H](CN(C)S(=O)(=O)c2ccc(F)cc2)[C@@H](C)CN([C@H](C)CO)C(=O)c2cc(NC(=O)NC3CCCCC3)ccc2O1	ROS inducer 166
COCCOC(=O)N1C(=O)[C@@]2(c3cc(C#CC4(O)CCCCCC4)ccc31)[C@H](C(N)=O)[C@H]1C(=O)O[C@H](c3ccccc3)[C@H](c3ccccc3)N1[C@@H]2c1ccccc1OCCO	none
C[C@@H]1CN([C@H](C)CO)C(=O)c2cc(NC(=O)CCN3CCOCC3)ccc2O[C@H]1CN(C)S(=O)(=O)c1ccccc1	YB-1 expr inh 20
O=C(O)C1C2C=CC(O2)C1C(=O)Nc1ccc(S(=O)(=O)N2CCc3ccccc32)cc1 (stereo unspecified)	none (no result: YB-1 expr inh)
COc1ccc([Si](C)(C)[C@@H]2[C@@H](CCn3cc(CCO)nn3)O[C@]3(C(=O)N(Cc4ccc(N5CCOC5=O)cc4)c4ccccc43)[C@H]2C)cc1	none
O=S(=O)(c1ccc(Cl)cc1)N1CCc2ccccc21	ROS inducer 87
C[C@H](CO)N1C[C@H](C)[C@H](CN(C)C(=O)Nc2ccc3c(c2)OCO3)Oc2ncc(C#CC(C)(C)O)cc2C1=O	none
Cc1ccc(Nc2nc(Nc3ccc(C)cc3)nc(-n3sc(=S)nc3C)n2)cc1	none (no result: YB-1 expr inh)
COc1ccccc1CC(=O)Nc1cc([N+](=O)[O-])ccc1OC	none (no result: YB-1 expr inh)
C[C@H]1CN([C@@H](C)CO)C(=O)c2cccc(NC(=O)NC3CCCCC3)c2O[C@@H]1CN(C)S(=O)(=O)c1ccc(Cl)cc1	none
CCCCc1nc2sc3c(NCc4ccccc4)ncnc3c2c2c1COC(C)(C)C2	none (no result: YB-1 expr inh)
COc1ccc(S(=O)(=O)N(C)C[C@@H]2OCCCC[C@@H](C)Oc3ccc(NS(=O)(=O)c4cccs4)cc3C(=O)N([C@H](C)CO)C[C@@H]2C)cc1	ROS inducer 115
C[C@H]1CN([C@@H](C)CO)C(=O)Cc2cc(NC(=O)C3CCCCC3)ccc2O[C@@H]1CN(C)Cc1ccc2c(c1)OCO2	none
C[C@@H]1CCCCO[C@H](CN(C)S(=O)(=O)c2ccccc2)[C@@H](C)CN([C@H](C)CO)C(=O)c2cc(NC(=O)c3ccccc3)ccc2O1	none
O=S(=O)(c1ccccc1)N(CCO)Cc1ccccc1	none (no result: YB-1 expr inh)
CSc1ccc(/C=N/N(C)S(=O)(=O)c2ccc(C)cc2)cc1	none
O=C1O[C@@H](c2ccccc2)[C@@H](c2ccccc2)N2[C@@H](c3ccccc3OCCO)[C@]3(C(=O)Nc4ccccc43)[C@@H](C(=O)N3CCN(c4ncccn4)CC3)[C@H]12	ROS inducer 122
CC(/C=C/C1(O)C(C)CC(O)CC1(C)C)OC1OC(CO)C(O)C(O)C1O (stereo unspecified)	none
C=CCNC(=O)[C@H]1[C@@H]2C(=O)O[C@@H](c3ccccc3)[C@@H](c3ccccc3)N2[C@@H](c2ccccc2OCCO)[C@]12C(=O)N(C(=O)OCCOC)c1ccc(C#CC3=CCCCC3)cc12	ROS inducer 177
C=CCn1cc(C=C2C(=O)OC(c3ccccc3)OC2=O)c2ccccc21 (stereo unspecified)	none (no result: YB-1 expr inh)
COc1ccc(OCC(=O)N2c3ccccc3C(C)(c3ccccc3)CC2(C)C)cc1 (stereo unspecified)	none (no result: YB-1 expr inh)
COCCOC(=O)N1C(=O)[C@@]2(c3cc(C#CCC(C(=O)OC)C(=O)OC)ccc31)[C@H](C(=O)N1CCN(c3ncccn3)CC1)[C@H]1C(=O)O[C@H](c3ccccc3)[C@H](c3ccccc3)N1[C@@H]2c1ccc(O)cc1	none
C[C@@H]1CN([C@H](C)CO)C(=O)c2cc(NC(=O)Cc3ccccc3)ccc2O[C@H]1CN(C)Cc1ccc(Oc2ccccc2)cc1	none
COc1ccc(-c2cc(-c3ccccc3)nc(SCC(=O)N3CCCCC3)c2C#N)cc1	none (no result: YB-1 expr inh)
CC(C(=O)OCC(=O)n1c2c(c3ccccc31)CCCC2)N1C(=O)c2ccccc2C1=O (stereo unspecified)	none (no result: YB-1 expr inh)
CNC(=O)C(C)n1nc(C)c2sc3ccccc3c2c1=O (stereo unspecified)	none (no result: YB-1 expr inh)
CC(=O)[C@@]1(O)CCC2C3CCC4=CC(=O)CC[C@]4(C)C3CC[C@@]21C (stereo partly specified)	ROS inducer 155
N#Cc1cccnc1N1CCN(C(=O)Nc2cccc3ccccc23)CC1	none (no result: YB-1 expr inh)
Cc1noc(C)c1NC(=O)Nc1ccc2c(c1)CC(=O)N([C@@H](C)CO)C[C@H](C)[C@H](CN(C)Cc1ccc3c(c1)OCO3)O2	ROS inducer 124
C[C@H](CO)N1C[C@H](C)[C@H](CN(C)Cc2ccc(Cl)c(Cl)c2)Oc2ccc(NC(=O)CCC(F)(F)F)cc2CC1=O	ROS inducer 151
O=C(COc1ccc(Cl)cc1)Nc1ccc2nc3n(c(=O)c2c1)CCCCC3	none (no result: YB-1 expr inh)
COc1ccc2[nH]c3c(=O)n(CC(=O)NC4CCCCCC4)c(=S)[nH]c3c2c1	none (no result: YB-1 expr inh)
COc1ccc(CSc2nnc(CSc3cccs3)n2C)cc1	ROS inducer 87
CCN(CC)c1c(C#N)c(SCC(=O)c2cccs2)cc2c1CCCC2	ROS inducer 92
COc1ccc(-c2cc(-c3cccs3)nc(SC(C(=O)O)c3ccccc3)c2C#N)cc1 (stereo unspecified)	ROS inducer 149 (no result: YB-1 expr inh)
Cc1cc(=O)nc2c3ccccc3n(CC(=O)N3CCCC3)n12	none (no result: YB-1 expr inh)
Cc1cc(=O)nc2c3ccccc3n(C(C)C(=O)Nc3c(F)c(F)cc(F)c3F)n12 (stereo unspecified)	none (no result: YB-1 expr inh)
Cc1cc(Cl)ccc1OCC(=O)Nc1sc2c(c1C#N)CCC2	none (no result: YB-1 expr inh)
C[C@H](CO)N1C[C@H](C)[C@H](CN(C)S(=O)(=O)c2ccc(Cl)cc2)Oc2c(NC(=O)NC3CCCCC3)cccc2C1=O	ROS inducer 97
C=C1C(=O)O[C@H]2C1[C@H](OC(=O)/C(C)=C/CO)C/C(C)=C\CC[C@@]1(C)OC21 (stereo partly specified)	none

Compound activity: PubChem, Broad Institute
